LANA-H2B inh: blocks KSHV LANA binding to histone H2A/H2B. Q9QR71. cell-free LANA-H2A/H2B peptide, fluorescence polarization. inhibition, % (test concentration not listed). hit rate 0.6% among 320,000. AID 2629; in the data active means inhibition mostly above about 10%, no sharp cut-off; inactive means mostly below about 6.7%
Rtt109 Vps75: C. albicans Rtt109 histone acetyltransferase inhibition; Q5AAJ8; purified Rtt109/Vps75, ThioGlo CoA-SH fluorescence, 4 h; inhibition, % at 34.9 µM; hit rate 0.16% among 330,000; AID 540336;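 active means inhibition of at least 50% in every replicate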
ALR H2O2 inh: blocks human ALR sulfhydryl oxidase activity | P55789 | purified ALR, DTT oxidation, H2O2 HRP-luminol luminescence | hit rate 3.8% among 290,000 | inhibition, % (concentration not given with the values) | AID 485317;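 active means mean replicate inhibition above about 79%, with every replicate also reaching it, limit read from the data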
rCAG binder: binds r(CAG) RNA repeats; r(CAG) RNA repeat, TO-PRO-1 dye displacement fluorescence; inhibition, % at 3 µM; hit rate 1.3% among 370,000;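 active means inhibition above the plate cutoff, the mean of all test compounds on that plate plus 3 SD, cut at about 35% in these data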;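 further: 0% = DMSO alone and 100% = 100 µM mitoxantrone as full dye displacement; higher means more dye released from RNA so lower well fluorescence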
ABHD5-PLIN5 inh: inhibitors of human ABHD5-perilipin-5 interaction | Q00G26+Q8WTS1 | Split G. princeps luciferase complementation, luminescence, 4 h | inhibition, % at 4 µM | hit rate 0.78% among 360,000;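 active means inhibition above the mean inhibition across every tested compound plus 3 SD, cut at about 22% in these data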;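 further: 0% = DMSO only wells and the 100% control is not disclosed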
PRMT1 inh: blocks human protein arginine methyltransferase 1. Q99873. recombinant PRMT1, activity-based probe fluorescence polarization. inhibition, % at 2.79 µM. hit rate 1.3% among 370,000. AID 652257;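 active means inhibition above about 21% made by adding two undisclosed values, limit read from the data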
ABHD5-PLIN5 conf: ABHD5-PLIN5 interaction inhibition, confirmed; shares compounds with ABHD5-PLIN5 inh; biochemical ABHD5-PLIN5 interaction, luminescence; inhibition, % at 4 µM; hit rate 67% among 2,200; AID 651612; in the data active means inhibition above about 23%;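 further: 0% = DMSO vehicle wells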
HNF4 counter: active in HNF4 split-luciferase counter-screen for ABHD5-PLIN5 inhibitors | shares compounds with ABHD5-PLIN5 inh | HNF4 dimerization, luminescence, biochemical | inhibition, % at 4 µM | hit rate 77% among 2,200;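 active means mean inhibition across replicate wells exceeding the computed hit threshold, cut at about 13% in these data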;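 further: light from luciferase halves that rejoin when HNF4 fusion proteins dimerize; 0% = DMSO only wells and the 100% control is not given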
Target sequence (P41235 whole entry, looked up, the tested form may be a part): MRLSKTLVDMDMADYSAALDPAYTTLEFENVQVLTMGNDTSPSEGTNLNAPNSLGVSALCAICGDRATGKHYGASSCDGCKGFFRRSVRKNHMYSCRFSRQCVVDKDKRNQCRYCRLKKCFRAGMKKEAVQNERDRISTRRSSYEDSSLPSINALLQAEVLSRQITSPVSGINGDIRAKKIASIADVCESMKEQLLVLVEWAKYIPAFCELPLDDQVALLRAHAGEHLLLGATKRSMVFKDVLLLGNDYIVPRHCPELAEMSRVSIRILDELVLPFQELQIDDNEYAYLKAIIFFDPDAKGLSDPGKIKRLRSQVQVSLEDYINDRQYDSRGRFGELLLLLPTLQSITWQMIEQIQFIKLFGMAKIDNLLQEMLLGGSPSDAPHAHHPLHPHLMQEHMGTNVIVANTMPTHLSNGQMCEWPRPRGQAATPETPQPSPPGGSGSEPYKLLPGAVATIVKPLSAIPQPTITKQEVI
The depositor's hits bear a star; nt = no result given; ! = repeats disagree. This is a sample that favours compounds with a hit; in the whole collection about 5.9% have one here.

SMILES	LANA-H2B inh	Rtt109 Vps75	ALR H2O2 inh	rCAG binder	ABHD5-PLIN5 inh	PRMT1 inh	ABHD5-PLIN5 conf	HNF4 counter
Cc1ccc(F)c(S(=O)(=O)NC(=O)C2(C)CCN2C(=O)c2ccc(C(F)(F)F)nc2C)c1 (stereo not drawn)	nt	nt	nt	4	13	-1	nt	nt
COc1ccccc1C(=O)Nc1sc(C(=O)N2CCCC2)c(C)c1C#N	-3	1	-3	2	60*	2	3	2
COc1ccc(-c2oc3c(c2C#CC(C)(C)O)C(OC)CCC3)cc1 (stereo not drawn)	nt	nt	nt	1	1	-3	nt	nt
CC1=CC(C)(C)Nc2ccc(OC(=O)CN3C(=O)CCC3=O)cc21	4	-4	99*	2	80*	0	96*	33*
Cc1nn(-c2ccccn2)c2nc(-c3cccs3)cc(C(=O)NCc3ccco3)c12	2	-4	5	12	35*	19	14	15*
CC(=O)N1c2ccccc2NC2=C(C(=O)CCC2)C1c1ccco1 (stereo not drawn)	1	5	-9	1	30*	9	19	37*
CCCCn1nnnc1C1(C)CCC(=O)N1CCCn1ccnc1 (stereo not drawn)	nt	nt	nt	1	59*	7	47*	46*
O=[N+]([O-])/C=C/c1cc2ccccc2[nH]1	3	-9	39	3	41*	1	71*	58*
O=C(/C=C/c1cccc2ccccc12)c1ccncc1	1	4	-36	5	65*	5	96*	96*
C[C@H]1[C@@H](OC(=O)NCc2cccs2)CC[C@@]23CCCN2C(=O)CCC[C@@H]13	nt	nt	nt	nt	nt	-1	nt	nt
Cc1cccc(-c2nc(CS(=O)CC(=O)NCC3CCCO3)c(C)o2)c1 (stereo not drawn)	-1	2	nt	3	-3	13	nt	nt
Cc1ccccc1N1C(=O)C2C3C=CC(C2C1=O)N(C)C3=O (stereo not drawn)	2	nt	-4	1	3	0	nt	nt
Cn1c(=O)c2c(ncn2CC(=O)N/N=C/C=C/c2ccco2)n(C)c1=O	2	-14	-6	4	31*	21	7	32*
C#CCOCCOCCOCCNc1nc(N2CCN(C(=O)CCCCCCCCCCNC(=O)Cn3cc(C[C@@H](C)O)nn3)CC2)nc(N2CCN(C(=O)CCCCCCCCCCNC(=O)[C@@H]([C@H](C)O)n3cc(C)nn3)CC2)n1	3	7	-3	nt	97*	nt	8	-7
COc1ccc(/C=C\C(=O)CC(O)(c2ccccc2)C(F)(F)F)cc1 (stereo not drawn)	-5	11	9	-9	53*	-1	79*	55*
COc1cccc(-c2ccc(CC[C@H]3O[C@H]4CC[C@@H](CO)O[C@H]4C[C@H]3NS(C)(=O)=O)cc2)c1	nt	nt	nt	7	nt	0	nt	nt
O=C(/C=C/c1ccc(-c2ccccc2[N+](=O)[O-])o1)c1ccco1	-1	-3	-27	15	30*	4	64*	48*
COc1ccc(CCNC(=O)CSc2nc3ccsc3c(=O)n2Cc2ccccn2)cc1OC	nt	nt	nt	1	-12	1	nt	nt
CS(=O)(=O)Cc1nc2ccccc2oc1=O	-2	1	99*	0	-1	9	nt	nt
COC(=O)[C@@]12C[C@@H](CC(=O)N3CCSCC3)C(=O)N(Cc3cccc4ccccc34)C1=CCC(C)(C)C2	nt	nt	nt	10	5	-4	nt	nt
O=C(NCc1c(F)cccc1F)C1CCC(CNS(=O)(=O)c2cccc3cccnc23)CC1 (stereo not drawn)	nt	nt	nt	1	nt	-3	nt	nt
Cc1nn(-c2ccc(F)cc2)c(Cl)c1/C=C(\CCC(=O)O)c1nc2ccccc2s1	-2	6	7	8	-5	4	nt	nt

Assay outcomes deposited in PubChem BioAssay by several laboratories.
